Sequences and labels used below:
T1: CAPN2 513-700 EF-hand_8 (domain begin residue: 513, domain end residue: 700), P17655
T1 chain: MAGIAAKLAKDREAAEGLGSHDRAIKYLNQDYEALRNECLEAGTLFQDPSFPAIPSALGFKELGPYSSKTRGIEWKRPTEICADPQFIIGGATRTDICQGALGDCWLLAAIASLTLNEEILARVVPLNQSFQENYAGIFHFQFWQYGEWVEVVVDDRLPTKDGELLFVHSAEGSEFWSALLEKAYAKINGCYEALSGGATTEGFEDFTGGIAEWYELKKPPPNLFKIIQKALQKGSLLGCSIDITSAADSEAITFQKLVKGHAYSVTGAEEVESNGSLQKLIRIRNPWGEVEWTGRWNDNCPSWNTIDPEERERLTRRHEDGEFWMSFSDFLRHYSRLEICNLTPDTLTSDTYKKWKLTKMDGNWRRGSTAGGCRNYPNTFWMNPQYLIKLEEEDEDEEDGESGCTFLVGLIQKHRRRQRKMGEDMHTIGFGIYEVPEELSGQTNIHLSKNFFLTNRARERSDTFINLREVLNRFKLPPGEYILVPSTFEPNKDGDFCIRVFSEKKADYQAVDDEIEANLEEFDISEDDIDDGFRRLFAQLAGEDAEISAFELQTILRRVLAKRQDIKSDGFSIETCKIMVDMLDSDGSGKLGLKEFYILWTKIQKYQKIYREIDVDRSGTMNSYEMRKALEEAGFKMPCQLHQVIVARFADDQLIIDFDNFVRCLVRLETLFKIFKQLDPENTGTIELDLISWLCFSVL

T2: ARID4A 568-634 Tudor-knot (domain begin residue: 568, domain end residue: 634), P29374
T2 chain: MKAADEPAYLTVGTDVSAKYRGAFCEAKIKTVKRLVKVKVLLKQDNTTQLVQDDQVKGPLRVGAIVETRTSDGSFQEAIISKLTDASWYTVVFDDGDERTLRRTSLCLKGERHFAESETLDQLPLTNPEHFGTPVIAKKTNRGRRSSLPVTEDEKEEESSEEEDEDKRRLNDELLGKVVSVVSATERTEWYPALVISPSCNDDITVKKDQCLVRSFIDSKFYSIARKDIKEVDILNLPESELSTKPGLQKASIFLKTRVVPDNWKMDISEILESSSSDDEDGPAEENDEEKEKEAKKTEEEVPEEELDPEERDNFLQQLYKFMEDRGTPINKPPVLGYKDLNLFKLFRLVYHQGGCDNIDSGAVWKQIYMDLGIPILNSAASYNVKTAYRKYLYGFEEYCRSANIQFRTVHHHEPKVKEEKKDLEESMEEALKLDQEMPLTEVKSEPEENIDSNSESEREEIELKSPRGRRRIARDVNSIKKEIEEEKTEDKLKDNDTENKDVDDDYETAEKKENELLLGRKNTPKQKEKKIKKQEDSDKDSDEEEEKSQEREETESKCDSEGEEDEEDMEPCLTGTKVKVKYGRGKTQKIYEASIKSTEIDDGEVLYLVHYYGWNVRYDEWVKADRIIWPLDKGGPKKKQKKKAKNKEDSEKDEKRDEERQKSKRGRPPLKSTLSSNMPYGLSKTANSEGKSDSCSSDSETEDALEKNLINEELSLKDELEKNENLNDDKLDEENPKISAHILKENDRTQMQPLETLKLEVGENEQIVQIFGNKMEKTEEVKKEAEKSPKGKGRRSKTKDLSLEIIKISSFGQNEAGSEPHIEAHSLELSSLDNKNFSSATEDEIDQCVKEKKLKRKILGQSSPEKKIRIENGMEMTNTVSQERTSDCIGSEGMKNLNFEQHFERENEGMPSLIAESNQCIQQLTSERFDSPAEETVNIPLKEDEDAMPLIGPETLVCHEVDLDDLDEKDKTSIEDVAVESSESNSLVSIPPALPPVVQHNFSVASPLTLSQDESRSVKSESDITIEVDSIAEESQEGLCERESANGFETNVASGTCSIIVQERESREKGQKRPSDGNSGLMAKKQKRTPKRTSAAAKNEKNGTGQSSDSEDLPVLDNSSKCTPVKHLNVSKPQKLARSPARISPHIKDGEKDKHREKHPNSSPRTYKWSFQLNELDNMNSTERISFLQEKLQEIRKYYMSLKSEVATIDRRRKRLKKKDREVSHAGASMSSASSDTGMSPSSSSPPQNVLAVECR

T3: CAPNS1 1-268 EF-hand_8+EF-hand_5 (domain begin residue: 1, domain end residue: 268), P04632
T3 chain: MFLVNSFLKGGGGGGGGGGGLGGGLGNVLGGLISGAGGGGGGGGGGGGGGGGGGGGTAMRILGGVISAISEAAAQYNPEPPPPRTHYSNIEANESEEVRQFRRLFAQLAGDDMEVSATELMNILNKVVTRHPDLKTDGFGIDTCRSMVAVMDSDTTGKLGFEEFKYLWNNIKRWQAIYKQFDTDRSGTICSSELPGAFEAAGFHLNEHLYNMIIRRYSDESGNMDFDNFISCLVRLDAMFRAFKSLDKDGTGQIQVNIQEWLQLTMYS

T4: TDRD1 261-449 TUDOR (domain begin residue: 261, domain end residue: 449), Q9BXT4
T4 chain: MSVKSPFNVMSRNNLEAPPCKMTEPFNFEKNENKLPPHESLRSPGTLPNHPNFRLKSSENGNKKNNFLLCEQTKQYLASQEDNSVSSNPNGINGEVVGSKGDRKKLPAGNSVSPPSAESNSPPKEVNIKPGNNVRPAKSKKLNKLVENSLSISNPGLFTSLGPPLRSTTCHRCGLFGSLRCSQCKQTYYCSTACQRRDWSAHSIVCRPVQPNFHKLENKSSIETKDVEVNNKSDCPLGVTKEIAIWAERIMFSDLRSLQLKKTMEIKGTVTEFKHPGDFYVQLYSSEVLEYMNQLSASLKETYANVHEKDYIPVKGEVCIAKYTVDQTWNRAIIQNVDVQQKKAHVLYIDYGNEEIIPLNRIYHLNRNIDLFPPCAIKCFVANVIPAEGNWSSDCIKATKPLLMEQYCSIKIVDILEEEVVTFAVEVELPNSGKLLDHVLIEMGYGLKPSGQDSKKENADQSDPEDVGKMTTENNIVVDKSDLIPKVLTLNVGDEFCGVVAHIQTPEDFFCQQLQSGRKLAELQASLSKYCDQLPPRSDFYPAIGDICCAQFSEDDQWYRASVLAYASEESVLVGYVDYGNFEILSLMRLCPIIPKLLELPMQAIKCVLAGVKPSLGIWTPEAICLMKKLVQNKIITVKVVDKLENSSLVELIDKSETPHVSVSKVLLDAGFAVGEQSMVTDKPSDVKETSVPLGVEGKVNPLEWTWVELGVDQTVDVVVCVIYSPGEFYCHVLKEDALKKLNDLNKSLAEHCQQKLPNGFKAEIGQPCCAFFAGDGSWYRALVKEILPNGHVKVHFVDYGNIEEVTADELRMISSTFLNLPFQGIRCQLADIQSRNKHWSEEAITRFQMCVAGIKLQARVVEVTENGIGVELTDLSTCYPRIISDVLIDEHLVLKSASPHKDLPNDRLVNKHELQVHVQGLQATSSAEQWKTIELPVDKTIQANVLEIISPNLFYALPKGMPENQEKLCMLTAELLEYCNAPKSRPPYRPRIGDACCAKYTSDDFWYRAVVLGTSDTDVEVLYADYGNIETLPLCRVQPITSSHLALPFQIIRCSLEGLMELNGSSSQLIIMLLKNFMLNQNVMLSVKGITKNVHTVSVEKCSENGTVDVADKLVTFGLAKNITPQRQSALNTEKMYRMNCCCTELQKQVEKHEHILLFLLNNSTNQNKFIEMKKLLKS

T5: TDRKH 290-430 TUDOR+SNase (domain begin residue: 290, domain end residue: 430), Q9Y2W6
T5 chain: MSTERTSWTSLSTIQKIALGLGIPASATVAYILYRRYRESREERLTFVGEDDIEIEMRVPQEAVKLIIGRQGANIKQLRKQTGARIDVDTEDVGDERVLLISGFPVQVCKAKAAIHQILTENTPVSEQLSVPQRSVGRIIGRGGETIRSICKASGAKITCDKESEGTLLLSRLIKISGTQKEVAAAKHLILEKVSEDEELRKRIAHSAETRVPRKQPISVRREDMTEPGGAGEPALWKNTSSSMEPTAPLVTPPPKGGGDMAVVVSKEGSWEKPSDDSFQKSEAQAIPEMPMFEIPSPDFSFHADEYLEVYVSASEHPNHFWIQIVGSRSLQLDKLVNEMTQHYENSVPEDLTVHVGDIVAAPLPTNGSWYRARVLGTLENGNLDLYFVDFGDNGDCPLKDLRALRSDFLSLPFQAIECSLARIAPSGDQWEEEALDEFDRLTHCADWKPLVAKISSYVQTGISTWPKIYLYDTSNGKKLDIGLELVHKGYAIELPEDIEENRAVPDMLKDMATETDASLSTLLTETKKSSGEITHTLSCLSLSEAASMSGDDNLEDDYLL

T6: BTN1A1 285-479 SPRY (domain begin residue: 285, domain end residue: 479), Q13410
T6 chain: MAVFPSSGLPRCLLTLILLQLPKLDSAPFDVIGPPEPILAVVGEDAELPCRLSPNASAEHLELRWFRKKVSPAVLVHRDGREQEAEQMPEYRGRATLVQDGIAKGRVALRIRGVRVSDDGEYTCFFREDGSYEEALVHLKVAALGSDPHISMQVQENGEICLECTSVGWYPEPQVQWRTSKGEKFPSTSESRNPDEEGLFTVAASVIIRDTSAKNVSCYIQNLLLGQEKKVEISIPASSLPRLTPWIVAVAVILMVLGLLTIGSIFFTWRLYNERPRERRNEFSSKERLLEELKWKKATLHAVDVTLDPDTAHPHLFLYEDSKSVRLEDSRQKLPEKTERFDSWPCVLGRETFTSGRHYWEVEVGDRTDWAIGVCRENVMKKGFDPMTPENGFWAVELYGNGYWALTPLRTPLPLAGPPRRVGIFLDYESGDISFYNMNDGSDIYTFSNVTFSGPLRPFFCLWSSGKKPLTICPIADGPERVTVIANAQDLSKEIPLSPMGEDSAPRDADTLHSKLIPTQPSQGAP

The text below walks through data of the supplement of paper PMC7724964.

± gives the standard deviation of the averaged measurements.

Sequence of SETD1A 2-220 RRM_1 (domain begin residue: 2, domain end residue: 220), O15047 (O15047 whole entry): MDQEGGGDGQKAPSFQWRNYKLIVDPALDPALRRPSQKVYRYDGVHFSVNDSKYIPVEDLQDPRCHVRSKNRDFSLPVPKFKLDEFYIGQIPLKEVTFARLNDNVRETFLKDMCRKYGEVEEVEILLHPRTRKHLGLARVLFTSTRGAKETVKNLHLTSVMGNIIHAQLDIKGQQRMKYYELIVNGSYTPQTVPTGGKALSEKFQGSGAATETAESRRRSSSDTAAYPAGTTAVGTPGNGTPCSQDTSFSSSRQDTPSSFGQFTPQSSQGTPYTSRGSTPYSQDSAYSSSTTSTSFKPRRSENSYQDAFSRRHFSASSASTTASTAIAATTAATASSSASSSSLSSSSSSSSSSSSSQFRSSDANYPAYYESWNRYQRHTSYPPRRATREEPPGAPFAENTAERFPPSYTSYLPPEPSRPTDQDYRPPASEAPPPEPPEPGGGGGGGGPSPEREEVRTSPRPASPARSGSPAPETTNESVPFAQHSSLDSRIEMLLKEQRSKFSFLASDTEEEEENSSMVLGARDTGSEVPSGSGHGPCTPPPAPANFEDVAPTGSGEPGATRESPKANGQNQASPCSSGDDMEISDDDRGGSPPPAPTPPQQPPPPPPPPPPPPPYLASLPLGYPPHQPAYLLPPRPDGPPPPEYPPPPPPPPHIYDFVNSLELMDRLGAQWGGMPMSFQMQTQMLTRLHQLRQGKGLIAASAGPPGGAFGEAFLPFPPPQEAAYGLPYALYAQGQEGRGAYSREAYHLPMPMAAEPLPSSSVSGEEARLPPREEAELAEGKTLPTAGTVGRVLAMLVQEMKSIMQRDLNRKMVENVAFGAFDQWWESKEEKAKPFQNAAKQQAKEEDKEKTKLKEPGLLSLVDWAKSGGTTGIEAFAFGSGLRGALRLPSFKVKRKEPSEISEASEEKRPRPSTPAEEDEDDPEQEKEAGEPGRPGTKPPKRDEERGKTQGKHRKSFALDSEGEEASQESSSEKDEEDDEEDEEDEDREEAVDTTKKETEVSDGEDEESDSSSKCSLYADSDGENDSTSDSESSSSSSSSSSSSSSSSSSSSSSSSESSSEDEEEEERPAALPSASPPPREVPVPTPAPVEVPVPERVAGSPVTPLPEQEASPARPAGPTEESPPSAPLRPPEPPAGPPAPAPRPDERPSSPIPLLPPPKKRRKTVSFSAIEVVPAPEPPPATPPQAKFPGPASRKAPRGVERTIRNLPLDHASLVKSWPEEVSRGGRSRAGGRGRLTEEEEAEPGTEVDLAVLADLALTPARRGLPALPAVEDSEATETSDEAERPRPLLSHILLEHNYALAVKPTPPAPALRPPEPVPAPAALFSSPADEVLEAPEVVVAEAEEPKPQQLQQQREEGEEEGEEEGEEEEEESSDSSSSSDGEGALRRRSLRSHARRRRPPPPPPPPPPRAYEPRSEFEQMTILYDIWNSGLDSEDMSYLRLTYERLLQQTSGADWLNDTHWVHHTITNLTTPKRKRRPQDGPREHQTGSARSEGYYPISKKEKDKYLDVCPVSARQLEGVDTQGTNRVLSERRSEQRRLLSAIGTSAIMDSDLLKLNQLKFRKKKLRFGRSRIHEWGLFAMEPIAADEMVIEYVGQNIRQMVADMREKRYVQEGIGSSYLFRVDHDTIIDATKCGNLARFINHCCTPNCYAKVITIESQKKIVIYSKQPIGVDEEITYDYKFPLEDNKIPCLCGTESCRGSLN
Sequence of ARF3 1-181 Arf (domain begin residue: 1, domain end residue: 181), P61204 (P61204 whole entry): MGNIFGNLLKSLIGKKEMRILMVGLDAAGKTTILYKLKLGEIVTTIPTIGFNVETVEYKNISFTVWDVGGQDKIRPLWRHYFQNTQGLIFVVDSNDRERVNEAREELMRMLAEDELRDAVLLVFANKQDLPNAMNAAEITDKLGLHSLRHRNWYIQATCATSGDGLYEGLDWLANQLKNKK
Sequence of CBX3 109-173 Chromo_shadow (domain begin residue: 109, domain end residue: 173), Q13185 (Q13185 whole entry): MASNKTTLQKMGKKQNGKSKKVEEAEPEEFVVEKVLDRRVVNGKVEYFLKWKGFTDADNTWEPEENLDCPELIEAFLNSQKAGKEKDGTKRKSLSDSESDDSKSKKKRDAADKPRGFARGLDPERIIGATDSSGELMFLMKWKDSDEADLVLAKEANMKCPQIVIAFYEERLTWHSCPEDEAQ

The first experiment addresses T1, CAPN2 513-700 EF-hand_8 (domain begin …. Kind of experiment: phage ELISA signal ratio (GST-PRM binding over GST background); higher = stronger binding of peptide-phage to the PRM. Here is the method: (§1)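 Phage-displayed random hexadecapeptides (Cys-free, flanked by invariant Gly linkers, fused to the M13 P8 major coat protein) were selected over 5 rounds against GST-fused human PRM domains. Individual clones from rounds 4-5 were tested by phage ELISA, and positive clones binding the target but not GST were sequenced. Values are the ELISA signal ratio of target over background (GST); the background signal is given separately.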
For VTVPPWLMEMIMELMQ, the “phage ELISA signal ratio” value is 5.99.

For GDWEWVERWLEMHLLE, the “phage ELISA signal ratio” value was determined as 12.6. For ISESQIAQFVMAWMQQ, the “phage ELISA signal ratio” value was 22.5.

Another experiment addresses CBX3 109-173 Chromo_shadow (domain begin residue: 109, domain end residue: 173), Q13185. The description is as above. Here is the method: as §1
Regarding WIENWSVSPWDLTNPF, the “phage ELISA signal ratio” value came out at 4.99.

The target of another experiment is T2, ARID4A 568-634 Tudor-knot (domain begin …. The description is as above. On the procedure:
as §1
As for EQLEPWLMPGQSQLFG, the “phage ELISA signal ratio” value is 9.13. Still for that read-out and setting: then QQVVDMQQMWQQWIEI, with 4.93; and STDIWDMWREWNEIDM, with 9.5 ± 0.67.

As for NWDMWMEEQYDPSVML, the “phage ELISA signal ratio” value came to 9.12.

The target in a further experiment is T3, CAPNS1 1-268 EF-hand_8+EF-hand_5 …. The experiment is described as above. Here is the method: as §1
Regarding LHSNLEEWLLEDLMMW, the “phage ELISA signal ratio” value worked out at 18.9.

The next experiment deals with ARF3 1-181 Arf (domain begin residue: 1, domain end residue: 181), P61204. The experiment is described as above. On the procedure:
as §1
On to DIYWGYHMTDFISQET, for which the “phage ELISA signal ratio” value worked out at 15.3.

The next experiment deals with KMT2C 1055-1137 PHD (domain begin residue: 1055, domain end residue: 1137). The description is as above. Here is the method: as §1
As to STDIWDMWREWNEIDM, the “phage ELISA signal ratio” value came out at 6.74.

The next experiment deals with KMT2C 995-1055 PHD (domain begin residue: 995, domain end residue: 1055). The description is as above. On the procedure:
as §1
As for STDIWDMWREWNEIDM, the “phage ELISA signal ratio” value turned out to be 5.38.

Another experiment deals with SETD1A 2-220 RRM_1 (domain begin residue: 2, domain end residue: 220), O15047. Described as above. Here is the method:
as §1
On to STDIWDMWREWNEIDM, for which the “phage ELISA signal ratio” value came out at 12.

A further experiment has as its target T4, TDRD1 261-449 TUDOR (domain begin …. The experiment is described as above. On the procedure: as §1
As for STDIWDMWREWNEIDM, the “phage ELISA signal ratio” value came to 9.16.

Another experiment deals with T5, TDRKH 290-430 TUDOR+SNase (domain begin …. Described as above. Here is the method:
as §1
On to STDIWDMWREWNEIDM, for which the “phage ELISA signal ratio” value is 6.85.

The target of another experiment is T6, BTN1A1 285-479 SPRY (domain begin …. The experiment is described as above. On the procedure:
as §1
As to DWQYTYMPDMIPDWVM, the “phage ELISA signal ratio” value is 20.7. Same read-out and setting: under RDPHWQHKQQMQIVLM stands 11.1.
